Test results as given in PubChem BioAssay (Tox21).
“And” between values parts separate entries of the source, which are not always exact repeats. Identical values can stand only once. Records with an inconclusive call do not appear. Where a call stands in place of a potency, no number is given. Some compounds were tested as several samples or in several runs, with calls that do not always agree. The source made the active and inactive calls. Unless noted, calls come from the whole dose curve.

Columns and labels:
[1] = Nuclear factor erythroid 2-related factor 2/antioxidant responsive element (Nrf2/ARE) small molecule agonists: qHTS cell viability counter screen in human keratinocytes (AID 1919968; active = well fitted curve in the direction sought with a large enough effect in the repeat runs; an effect the other way counts as inactive or inconclusive; note: nearly all actives have a fitted effect of over 55% in size; note: potency is the fitted concentration of half-maximal effect)
Procedure, shortened: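 CellTiter-Fluor fluorescence, read 1 h after reagent, gave viability in the same wells as the ARE-luciferase assay. KeratinoSens cells (1,500/well) had 23 h compound exposure at 37 C/5% CO2 following 5 h plating.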

[2] = Nuclear factor erythroid 2-related factor 2/antioxidant responsive element (Nrf2/ARE) small molecule agonists: luciferase reporter gene qHTS assay in human keratinocytes (AID 1919969); note: nearly all actives have a fitted effect of over 35% in size; note: potency is the fitted concentration of half-maximal effect
[3] = biological target: Gonadotropin-releasing hormone receptor (Homo sapiens) (UniProt P30968); assay: Human gonadotropin-releasing hormone receptor (GnRHR) small molecule agonists, calcium flux assay in GnRHR-HEK293 cells (AID 1920063); note: nearly all actives have a fitted effect of over 35% in size
Procedure, shortened: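 Agonist mode: compounds at 15 concentrations, in triplicate, went onto calcium dye-loaded GnRHR-HEK293 cells. Intracellular calcium was then followed as 480/540 nm fluorescence at 1 s intervals over 3 min.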

[4] = biological target: KiSS-1 receptor (Homo sapiens) (UniProt Q969F8); assay: Human kisspeptin (KISS1R) small molecule agonists, calcium flux assay in KISS1R-HEK293 cells (AID 1920064; active = well fitted curve in the direction sought with a large enough effect in the repeat runs; an effect the other way counts as inactive or inconclusive)
Procedure, shortened: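 Agonist mode: intracellular calcium rise tracked at 1 s intervals over 3 min (480/540 nm) immediately after compound addition to dye-loaded KISS1R-HEK293 stable cells. Each compound tested at 15 concentrations in triplicate.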

[5] = G protein-coupled receptor (GPCR) small molecule agonists, calcium flux assay: HEK293 wild type cell line counter screen (AID 1920065)
Procedure, shortened: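 Calcium flux counter screen: compound added in agonist mode at 15 concentrations in triplicate to dye-loaded parental HEK293 cells. Fluorescence (480/540) read kinetically for 3 min; ATP served as positive control.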

[6] = p53 small molecule agonists, cell-based qHTS assay with human liver microsomes: qHTS cell viability counter screen (AID 1963579); note: nearly all actives have a fitted effect of over 45% in size; note: potency is the fitted concentration of half-maximal effect
Procedure, shortened: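 Luminescent CellTiter-Glo read-out, 30 min at room temperature, gauged cytotoxicity in p53RE-bla cells exposed 16 h at 37 C to DMSO-dissolved compounds with metabolic activation by human liver microsomes and NADPH, each 0.5 mg/mL final.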

[7] = p53 small molecule agonists, cell-based qHTS assay with rat liver microsomes: qHTS cell viability counter screen (AID 1963580); note: nearly all actives have a fitted effect of over 45% in size
Procedure, shortened: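 Luminescent ATP readout (CellTiter-Glo, 30 min at room temperature) reports viability of p53RE-bla HCT-116 cells after 16 h at 37 C with test compounds under metabolic activation by rat liver microsomes and NADPH at 0.5 mg/mL final each.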

[8] = p53 small molecule agonists, cell-based qHTS assay: qHTS cell viability counter screen (AID 1963581); note: nearly all actives have a fitted effect of over 45% in size
Procedure, shortened: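 Counter screen read by CellTiter-Glo luminescence (ATP content, 30 min at room temperature), run in the same wells as the beta-lactamase reporter read. HCT-116 p53RE-bla cells saw compounds for 16 h at 37 C.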

[9] = biological target: 5-hydroxytryptamine receptor 2A (Homo sapiens) (UniProt P28223); assay: 5-hydroxytryptamine receptor 2A (HTR2A) small molecule antagonists, cell-based qHTS assay (AID 1963586); note: nearly all actives have a fitted effect of over 45% in size
Procedure, shortened: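 CHO cells stably expressing human HTR2A were plated for 18 h at 37 C, then loaded with calcium dye for 1 h. Compounds were preincubated 5 min at room temperature before DOI (4 nM solution) was added. Kinetic fluorescence was read for 3 min.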

[10] = biological target: 5-hydroxytryptamine receptor 2A (Homo sapiens) (UniProt P28223); assay: 5-hydroxytryptamine receptor 2A (HTR2A) small molecule agonists, cell-based qHTS assay (AID 1963587); note: nearly all actives have a fitted effect of over 30% in size; note: potency is the fitted concentration of half-maximal effect
Procedure, shortened: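 HTR2A-CHO cells, plated 18 h at 37 C/5% CO2, dye-loaded 1 h at 37 C; compounds in DMSO added by pin tool (agonist mode). Intracellular calcium flux read as kinetic fluorescence on FDSS over 2 min at 1 s intervals.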

[11] = biological target: Muscarinic acetylcholine receptor M1 (Homo sapiens) (UniProt P11229); assay: Cholinergic receptor muscarinic 1 (CHRM1) small molecule antagonists, cell-based qHTS assay (AID 1963588); note: nearly all actives have a fitted effect of over 40% in size; note: potency is the fitted concentration of half-maximal effect
Procedure, shortened: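 Compounds were tested at 15 concentrations in three independent runs. Dye-loaded CHRM1-CHO cells were exposed 5 min at room temperature before stimulation by acetylcholine added at 50nM. Intracellular calcium was read kinetically on FDSS for 3 min.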

[12] = cAMP Responsive Elements (CRE) small molecule agonists, cell-based qHTS assay (AID 1963590)
Procedure, shortened: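 Agonist mode: compound added to CRE-bla HEK 293T cells (2,000/well, 18 h after plating) for 3 h at 37 C/5% CO2. Reporter activity detected via FRET beta-lactamase substrate, 2 h room-temperature loading.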

[13] = cAMP Responsive Elements (CRE) small molecule antagonists, cell-based qHTS assay (AID 1963591; active = well fitted inhibition curve with a large enough effect in the signal ratio in the repeat runs, not every such curve was filed as active; the % refers to the signal ratio)
Procedure, shortened: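 Antagonist mode: compounds are added alongside the adenylyl cyclase activator NKH477 (0.25 uM final) to CRE-bla HEK293T cells for 3 h. LiveBLAzer FRET substrate, 2 h at room temperature, reports bla expression.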

[14] = biological target: Beta-2 adrenergic receptor (Homo sapiens) (UniProt P07550); assay: Adrenergic beta2 receptor (ADRB2) small molecule antagonists, cell-based qHTS assay (AID 1963592); note: series mostly up to about 92 µM; nearly all actives have a fitted effect of over 50% in size
Procedure, shortened: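 Assay format: CHO-ADRB2 cells, 18-20hr seeding at 37C/5% CO2, then compound plus 1nM isoproterenol agonist mix for 0.5hr RT. Homogeneous time-resolved fluorescence cAMP detection after 1hr, expressed as 665/615 nm ratio.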

[15] = biological target: D(2) dopamine receptor (Homo sapiens) (UniProt P14416); assay: Dopamine D2 receptor (DRD2) small molecule agonists, cell-based qHTS assay (AID 1963594); note: nearly all actives have a fitted effect of over 35% in size
Procedure, shortened: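 HEK293 cells stably expressing DRD2 were cultured 24 h at 37 C, then given Ro20-1724 (0.1 mM final) and compounds for 10 min at room temperature. NKH477 (200nM) was then added for 30 min. cAMP was read by HTRF.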

[16] = biological target: D(2) dopamine receptor (Homo sapiens) (UniProt P14416); assay: Dopamine D2 receptor (DRD2) small molecule antagonists, cell-based qHTS assay (AID 1963595; active = well fitted inhibition curve with a large enough effect in the signal ratio in the repeat runs, with a control signal flat; the % refers to the signal ratio)
Procedure, shortened: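 Stable D2 receptor HEK293 line, 24 h after seeding. Compound preincubated 10 min, then quinpirole (12 nM) with forskolin analogue NKH477 (200 nM), 30 min, room temperature. Detection by time-resolved FRET of cAMP.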

[17] = biological target: Muscarinic acetylcholine receptor M1 (Homo sapiens) (UniProt P11229); assay: Cholinergic receptor muscarinic 1 (CHRM1) small molecule agonists, cell-based qHTS assay (AID 1963589); note: nearly all actives have a fitted effect of over 35% in size
Procedure, shortened: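 Agonist-mode calcium-flux screen: compounds at 15 concentrations, three independent runs, were pin-transferred onto dye-loaded human CHRM1-CHO cells. Fluorescence was then recorded kinetically every second over minutes.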

[18] = biological target: Beta-2 adrenergic receptor (Homo sapiens) (UniProt P07550); assay: Adrenergic beta2 receptor (ADRB2) small molecule agonists, cell-based qHTS assay (AID 1963593); note: potency is the fitted concentration of half-maximal effect
Procedure, shortened: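 CHO cells stably over-expressing ADRB2 were plated overnight at 37C, then dosed with compounds plus a stimulation mix containing 100uM IBMX and 25uM Ro-20-1724 for 0.5hr at room temperature. cAMP was measured by HTRF competition, 1hr.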

Chain of Gonadotropin-releasing hormone receptor (Homo sapiens) (P30968 whole entry, looked up): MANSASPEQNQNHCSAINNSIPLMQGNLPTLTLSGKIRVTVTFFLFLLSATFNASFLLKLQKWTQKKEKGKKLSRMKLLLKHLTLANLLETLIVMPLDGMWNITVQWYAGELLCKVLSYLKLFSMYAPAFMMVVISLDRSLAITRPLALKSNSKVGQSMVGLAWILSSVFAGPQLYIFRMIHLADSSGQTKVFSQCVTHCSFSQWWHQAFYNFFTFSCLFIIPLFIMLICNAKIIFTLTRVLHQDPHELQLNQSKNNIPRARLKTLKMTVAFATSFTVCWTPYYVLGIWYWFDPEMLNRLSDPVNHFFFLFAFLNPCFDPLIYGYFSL
Chain of Beta-2 adrenergic receptor (Homo sapiens) (P07550 whole entry, looked up): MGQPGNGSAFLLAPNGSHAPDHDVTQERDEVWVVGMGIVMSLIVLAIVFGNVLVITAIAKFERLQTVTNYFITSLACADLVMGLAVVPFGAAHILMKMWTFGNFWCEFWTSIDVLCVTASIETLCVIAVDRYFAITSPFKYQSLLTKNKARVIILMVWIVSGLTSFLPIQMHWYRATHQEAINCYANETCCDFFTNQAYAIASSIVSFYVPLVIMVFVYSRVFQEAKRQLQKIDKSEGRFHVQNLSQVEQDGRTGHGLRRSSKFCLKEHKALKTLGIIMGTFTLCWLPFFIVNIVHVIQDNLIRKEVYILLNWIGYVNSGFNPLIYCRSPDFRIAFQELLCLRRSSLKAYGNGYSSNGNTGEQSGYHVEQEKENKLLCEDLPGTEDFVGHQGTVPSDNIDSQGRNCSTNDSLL
Chain of KiSS-1 receptor (Homo sapiens) (Q969F8 whole entry, looked up): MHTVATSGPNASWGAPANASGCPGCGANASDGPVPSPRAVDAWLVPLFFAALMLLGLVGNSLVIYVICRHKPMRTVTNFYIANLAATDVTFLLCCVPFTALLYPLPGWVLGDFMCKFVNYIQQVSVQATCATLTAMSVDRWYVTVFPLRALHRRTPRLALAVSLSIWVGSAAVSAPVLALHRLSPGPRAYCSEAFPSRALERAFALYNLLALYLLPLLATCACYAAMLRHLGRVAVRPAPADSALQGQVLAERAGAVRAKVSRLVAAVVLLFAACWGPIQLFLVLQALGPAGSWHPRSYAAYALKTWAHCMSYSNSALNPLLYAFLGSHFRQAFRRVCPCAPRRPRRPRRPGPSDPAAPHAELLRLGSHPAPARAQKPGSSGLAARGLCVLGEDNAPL
Chain of 5-hydroxytryptamine receptor 2A (Homo sapiens) (P28223 whole entry, looked up): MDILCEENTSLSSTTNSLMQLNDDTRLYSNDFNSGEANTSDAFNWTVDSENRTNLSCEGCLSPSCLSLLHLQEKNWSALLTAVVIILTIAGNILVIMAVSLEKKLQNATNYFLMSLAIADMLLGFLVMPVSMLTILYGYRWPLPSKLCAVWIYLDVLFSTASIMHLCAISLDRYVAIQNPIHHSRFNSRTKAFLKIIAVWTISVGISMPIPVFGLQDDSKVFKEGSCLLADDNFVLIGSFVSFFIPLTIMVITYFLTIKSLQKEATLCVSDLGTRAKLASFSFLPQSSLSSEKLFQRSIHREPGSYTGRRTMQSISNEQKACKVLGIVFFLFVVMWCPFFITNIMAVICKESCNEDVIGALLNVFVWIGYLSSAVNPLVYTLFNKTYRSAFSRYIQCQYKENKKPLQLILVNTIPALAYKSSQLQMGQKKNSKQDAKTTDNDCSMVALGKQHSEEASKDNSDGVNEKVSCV
Chain of Muscarinic acetylcholine receptor M1 (Homo sapiens) (P11229 whole entry, looked up): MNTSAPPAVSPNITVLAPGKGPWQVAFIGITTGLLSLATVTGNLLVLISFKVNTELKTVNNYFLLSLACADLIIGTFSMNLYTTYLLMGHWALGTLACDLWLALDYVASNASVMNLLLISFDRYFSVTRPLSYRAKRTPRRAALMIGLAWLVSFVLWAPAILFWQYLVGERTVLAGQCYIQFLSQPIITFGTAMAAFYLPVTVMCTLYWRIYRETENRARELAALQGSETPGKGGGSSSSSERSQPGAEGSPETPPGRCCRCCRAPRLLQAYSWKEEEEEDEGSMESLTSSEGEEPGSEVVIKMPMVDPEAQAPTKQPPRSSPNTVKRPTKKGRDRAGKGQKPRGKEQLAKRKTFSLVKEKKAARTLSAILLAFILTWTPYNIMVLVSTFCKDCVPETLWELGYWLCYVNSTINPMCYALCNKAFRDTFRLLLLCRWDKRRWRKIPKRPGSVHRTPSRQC
Chain of D(2) dopamine receptor (Homo sapiens) (P14416 whole entry, looked up): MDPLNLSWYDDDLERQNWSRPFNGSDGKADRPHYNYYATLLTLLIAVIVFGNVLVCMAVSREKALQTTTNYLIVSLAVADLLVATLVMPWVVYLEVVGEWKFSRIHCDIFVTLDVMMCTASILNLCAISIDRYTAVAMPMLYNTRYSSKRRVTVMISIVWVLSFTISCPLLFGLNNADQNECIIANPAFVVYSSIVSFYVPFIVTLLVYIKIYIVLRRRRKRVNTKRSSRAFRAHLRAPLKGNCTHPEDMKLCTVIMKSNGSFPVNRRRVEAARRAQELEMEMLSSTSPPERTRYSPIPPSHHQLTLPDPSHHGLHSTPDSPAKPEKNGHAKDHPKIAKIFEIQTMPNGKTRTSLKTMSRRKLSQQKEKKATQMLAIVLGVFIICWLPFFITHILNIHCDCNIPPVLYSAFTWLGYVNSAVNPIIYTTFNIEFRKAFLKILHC

SMILES | Potency [1] | Potency [2] | Potency [3] | Potency [4] | Potency [5] | Potency [6] | Potency [7] | Potency [8] | Potency [9] | Potency [10] | Potency [11] | Potency [12] | Potency [13] | Potency [14] | Potency [15] | Potency [16] | Potency [17] | Potency [18]
C=CC(C)(O)CCC=C(C)C (stereo unspecified) | inactive | inactive | inactive | inactive | inactive | inactive | inactive | inactive | inactive | inactive | inactive | inactive | inactive | inactive | inactive | inactive |  | 
CC1CCC(C(C)C)C(O)C1 (stereo unspecified) | inactive | inactive | inactive | inactive | inactive | inactive | inactive | inactive | inactive | inactive | inactive | inactive | inactive | inactive | inactive | inactive | inactive | inactive
Nc1cccc(N)n1 | inactive | inactive | inactive | inactive | inactive | inactive | inactive | inactive | inactive | inactive | inactive | inactive | inactive |  | inactive | inactive |  | 
CCCCCCCCCCCCOCCO | inactive | 27.3 µM (active) | inactive | inactive | inactive | 20.4 µM (active) and inactive | inactive | inactive | inactive |  | inactive | inactive | inactive | inactive | inactive | inactive | inactive | inactive
CC(=O)OC/C=C(\C)CC/C=C(\C)CCC=C(C)C | inactive | inactive | inactive | inactive | inactive | inactive | inactive | inactive | inactive | inactive | inactive | inactive | inactive | inactive | inactive |  | inactive | inactive
Cn1cnc2c1c(=O)[nH]c(=O)n2C | inactive | inactive | inactive | inactive | inactive | inactive | inactive | inactive | inactive | inactive | inactive | inactive | inactive | inactive | inactive | inactive | inactive | inactive
O=Cc1ccccc1C=O | 61.1 µM (active) and inactive | 24.3 µM (active) and inactive | inactive | inactive | inactive | inactive | inactive | inactive | inactive | inactive | 42.1 µM (active) and inactive |  | inactive | inactive | inactive | inactive | inactive | 43.3 µM (active)
COS(C)(=O)=O | inactive | inactive | inactive | inactive | inactive | inactive | inactive | inactive |  |  |  | inactive | inactive | inactive | inactive | inactive |  | inactive
CC1(C)O[C@@H]2C[C@H]3[C@@H]4C[C@H](F)C5=CC(=O)C=C[C@]5(C)[C@@]4(F)[C@@H](O)C[C@]3(C)[C@]2(C(=O)CO)O1 | inactive | inactive | inactive | inactive | inactive | inactive | inactive | inactive |  |  |  |  |  | inactive | inactive | inactive |  | inactive
COc1c(Cl)ccc(Cl)c1C(=O)O | inactive | inactive | inactive | inactive | inactive | inactive |  | inactive | inactive | inactive | inactive | inactive | inactive | inactive | inactive | inactive | inactive | inactive
CC(C)OC(=O)C(C)(C)Oc1ccc(C(=O)c2ccc(Cl)cc2)cc1 | inactive | 61.1 µM (active) and inactive | inactive | inactive | inactive | inactive | inactive | inactive |  |  |  | inactive | inactive | inactive | inactive | inactive |  | 
CC(C)(Oc1ccc(CCNC(=O)c2ccc(Cl)cc2)cc1)C(=O)O | inactive | inactive | inactive | inactive | inactive | inactive | inactive | inactive |  |  |  | inactive | inactive |  | inactive | inactive |  | inactive
O=C(c1ccccc1)c1ccccc1O | inactive | inactive | inactive | inactive | inactive |  | inactive | inactive | inactive | inactive | inactive |  | inactive | inactive | inactive | inactive | inactive | 
OCc1ccccc1 | inactive | inactive and 9.69 µM (active) | inactive | inactive | inactive |  | inactive | inactive |  |  |  | inactive | inactive | inactive | inactive | inactive |  | inactive
CC/C=C\C/C=C\C/C=C\CCCCCCCC(=O)O | inactive | 60.6 µM (active) and 54.5 µM (active) | inactive | inactive | inactive | inactive and 20.4 µM (active) |  | inactive | inactive | inactive | inactive |  |  | inactive | inactive | inactive | inactive | inactive
O=C(Oc1ccccc1)c1ccccc1 | inactive | inactive | inactive | inactive | inactive | inactive |  | inactive | inactive | 55 µM (active) and inactive | inactive | inactive | inactive | inactive | inactive |  | inactive | inactive
